The values below come from the supplement of paper PMC10105736.

Common to all, as to test: MAPPIT interaction score (arbitrary units); higher = stronger binary interaction signal, active = hit call of the paper
One test concerns the target Atx-1. The conditions noted are these: MAPPIT configuration: N-C; pair source set: screen_4. The method, then:
(§1)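 MAPPIT in HEK293T cells: Drosophila bait and prey ORFs (from the FlyBi ORF collection) were co-transfected in quadruplicate, with two wells stimulated by erythropoietin. Interaction-dependent JAK-STAT activation was read out with a STAT-responsive firefly luciferase reporter. Positive calls use the 99th percentile of random reference set (RRS) scores within each batch […]. Batches Dvs01 and Dvs02 used the N-N configuration and Dvs04 the N-C configuration. Pairs come from FlyBi screens, CuraGen, DPiM, Finley Y2H, Lit-BM-16, Lit-BS-16 and RRS.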

Another test addresses Art8. Conditions: MAPPIT configuration: N-N; pair source set: Curagen_high_conf. The method, then: as §1
Another test concerns the target Adar. Conditions: MAPPIT configuration: N-N; pair source set: RRS. How it is done:
as §1

A further test has as its target Ass. Conditions: MAPPIT configuration: N-N; pair source set: Curagen_high_conf. How it is done: as §1
The next test addresses Arc1. The conditions noted are these: MAPPIT configuration: N-N. How it is done:
as §1

In another test the target is CG34382. Conditions: MAPPIT configuration: N-N; pair source set: Curagen_high_conf. The method, then:
as §1

In the next test the target is CG8441. The conditions noted are these: MAPPIT configuration: N-N; pair source set: Lit-BS-16. The method, then: as §1
The target in the next test is Pbgd. Conditions: MAPPIT configuration: N-N; pair source set: DPIM. How it is done: as §1

Unmarked numbers belong to inactive results.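 The calls were made as follows: active = MAPPIT score above the 99th percentile of random reference set scores in the same batch; inactive = at or below it.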
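Also: HEK293T cells with Epo stimulation, STAT-responsive firefly luciferase reporter, fold induction versus unstimulated cells divided by the larger fold induction of two negative controls lacking either bait or prey.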

B1: CG9132 (protein)
chain: MEYESVLIVKPEVFIYKIPPRASNRGYRAGDWNLKEPTWTGRMRLVAKGTAVVLKLEDKTSGALFANCPIDTYPGVAIEAVSDSSRYFVIRVQDDNGRSAFLGLGFGDRSDSFDLNVALQDHFKWVKNQEQIEKEKTEPKQELDLGFKEGETIKINMRITKKDGSEGSSRTGKNKGSSGVLPPPPGGLGKIAPPPAAAAANTTVRQSPGVSPAHRPAAGGSEWTDYASAGGNQGQQNSANANWVQF
With B1, the MAPPIT interaction score with Atx-1 was 2.48.

B2: Ntmt (protein)
chain: MTTTLEEQLSDKLQMMDETTDKVQGSSKQKDDSSIAASSDAKTASPSSSDSSTKVAAPESEFYNKAQKYWSEVPATVNGMLGGLGYISAIDIQGSNVFLREIRVPGNRLALDCGAGIGRVTRNLLIPRFSCVDLVEQDPAFADKAREYCTSEDGSRGKVGQIYNVGLQKFTPTQQYDLVWTQWVLGHLTDRDLVSFFRRIKQGLAPGAFLCLKENVSSSKKTVEDRNDSSVTRPLDSYEHFLKEAGFRIVRKVKQQNFPKGLFPVYMIACKPVSKE
With B2, the MAPPIT interaction score with Art8 is 3.74 (active).

B3: GstZ2 (protein)
chain: MSTNLCPNASSSDIQPILYSYWRSSCSWRVRIAMNLKEIPYDIKPISLIKSGGEQHCNEYREVNPMEQVPALQIDGHTLIESVAIMHYLEETRPQRPLLPQDVHKRAKVREIVEIICSGIQPLQNLIVLIHVGEEKKKEWAQHWITRGFRAVEKALSTSAGKYCVGDEISMADCCLVPQVFNARRFHVDLRPYPIILRIDRELESNPAFRAAHPSNQPDCPPELPNK
As for B3, in the test with Adar, the MAPPIT interaction score is 0.0763.

B4: Git (protein)
chain: MCFASSIIEAHRKLFIAPPDLDHSDPATPTISTRSKMPRGKSRLQTEVCGDCGAGDPSWASINRGILLCADCCSVHRSLGRHISIVKSLRQGNWEPSVLNFVNSLNAHGANSVWEHHLLDGSTNSTGGKHVPRWRKPTPKDALHPTKSDFIKAKHVNLTFVLKPSLQDDDDGNGSAGCLEQELSRQLHASVRTSNLETSLRFLVQGADPNYYHEDKLSTPLHMAAKFGQASQIEMLLIYGADVNALDGNGMTPLELARANNHNTIAERLLDAMYDVTDRIITFLGGKKPDHASGRHMIIPDANGADISEQLKIARGKLQLVPNKMFEELVMDLYDEVDRRECEAIWSTSTLNADHATVPFLPANPFLSATRNQGRQKLARFNRAEFTGLLTDVLVDAMRRQNMANLRPMDAPVAGHQSLQSLPYANNSMLLGSFEQGGHDPNLSDDEPIYDPVASDDDYAPVPPMAQQAIVHTPPRSANSHNEMETLRKQLNDYKSEINQLKNVVQMLSSENTQLKSKFSSASNNSVYDEPLRIDLSLSSPDTEHEPLSLPEGGTANGESGSSNDSSNQSTIKRPASMYERRLVPNVAKGNTDIRNTTSMYQMAGDGKPFGEEVKVRSDLVTRRLKELIRAMQPVPEDQKQSIAPHGELIRSAVTDLIALYANLPPNASDPSRETLKLLTRQNILIQHECENLQKAIEADDKQAIQKNTLEVRDCAFHIASAIKTLVLQFY
B4: the MAPPIT interaction score in the test with Ass is -0.0648.

B5: Arc1 (protein)
chain: MAQLTQMTNEQLRELIEAVRAAAVGAAGSAAAAGGADASRGKGNFSACTHSFGGTRDHDVVEEFIGNIETYKDVEGISDENALKGISLLFYGMASTWWQGVRKEATTWKEAIALIREHFSPTKPAYQIYMEFFQNKQDDHDPIDTFVIQKRALLAQLPSGRHDEETELDLLFGLLNIKYRKHISRHSVHTFKDLLEQGRIIEHNNQEDEEQLATAKNTRGSKRTTRCTYCSFRGHTFDNCRKRQKDRQEEQHEE
As to B5, the MAPPIT interaction score with Arc1 (pair source set: screen_1) was 4.55 (active); in the test with Arc1 (pair source set: screen_2) it was 3.68 (active); in the test with CG34382 it was 0.00338; in the test with CG8441 it was -0.34; with Pbgd, 0.22.
